The sample as a whole holds a higher share of hits than the screen did.
DT40 TDP1 CPT = growth inhibition of DT40 Tdp1-/-;hTDP1 cells with camptothecin (screen for TDP1 inhibitors) | chicken DT40 Tdp1-/-;hTDP1 cells + 20 nM CPT, ATP luminescence, 48 h | Potency, µM (series often up to 46.2 µM), actives largely listed as inhibitors | 420,000 tested, 12% active | AID 686979; also: nearly all actives have a fitted effect of over 55% in size
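Cell growth measured by CellTiter-Glo luminescence after a minimum 48 h, 37 C compound exposure with 20 nM CPT in Tdp1-knockout DT40 cells stably expressing hTDP1, seeded 400/well; qHTS titration format.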
HT1080 IDH1KD tx = HT-1080 IDH1 knockdown cell toxicity (counter line). HT-1080 IDH1 knockdown viability, ATP luminescence, 48 h. Potency, µM (series often up to 46.1 µM), usual class: cytotoxic. 360,000 tested, 2% active. AID 686971
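CellTiter-Glo luminescence after 48 h compound exposure at 37 degrees C of IDH1-knockdown HT-1080 cells in 5% FBS RPMI. %Activity scaled between DMSO wells and cell-free media wells, with curves fitted and assigned curve classes.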
HT1080-NT tox = kills 2HG-producing HT-1080-NT fibrosarcoma cells; HT-1080-NT fibrosarcoma viability, CellTiter-Glo ATP luminescence, 48 h; Potency, µM (top dose mostly 46.1 µM), hits mostly cytotoxic; 360,000 tested, 1.6% active;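 also: NT is the 2HG producing partner of a matched IDH1 knockdown line; nearly all actives have a fitted effect of over 55% in size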
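HT-1080-NT; 750 cells/well; 5% FBS RPMI; 48 h compound, 37 degrees C; CellTiter-Glo luminescence; curve fitting and curve-class assignment.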
IL1B secr inh = inhibitors of inflammasome signaling (IL-1 beta secretion) | THP-1 LPS/ATP IL-1B secretion, AlphaLISA, 16 h; hits give low values | 360,000 tested, 4.7% active | AID 743279 | activity change, % at 57.5 µM; in the data active = activity change below about -50%; inconclusive = mostly about -30% to -49%
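THP-1 cells pretreated 1 hr with compounds (up to 57.5 uM final), then stimulated with LPS (250 ng/mL final) plus ATP (1.25 mM final); secreted IL-1B measured by AlphaLISA after 16 hr, decreased signal indicating inhibition.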
12-LOX inh = ALOX12 (human) lipoxygenase inhibition; AID 1671190; purified 12hLO, xylenol orange hydroperoxide absorbance; Potency, µM (series often up to 108 µM), most hits filed as inhibitors; 580,000 tested, 1.1% active; P18054
Target sequence (P18054 whole entry, looked up): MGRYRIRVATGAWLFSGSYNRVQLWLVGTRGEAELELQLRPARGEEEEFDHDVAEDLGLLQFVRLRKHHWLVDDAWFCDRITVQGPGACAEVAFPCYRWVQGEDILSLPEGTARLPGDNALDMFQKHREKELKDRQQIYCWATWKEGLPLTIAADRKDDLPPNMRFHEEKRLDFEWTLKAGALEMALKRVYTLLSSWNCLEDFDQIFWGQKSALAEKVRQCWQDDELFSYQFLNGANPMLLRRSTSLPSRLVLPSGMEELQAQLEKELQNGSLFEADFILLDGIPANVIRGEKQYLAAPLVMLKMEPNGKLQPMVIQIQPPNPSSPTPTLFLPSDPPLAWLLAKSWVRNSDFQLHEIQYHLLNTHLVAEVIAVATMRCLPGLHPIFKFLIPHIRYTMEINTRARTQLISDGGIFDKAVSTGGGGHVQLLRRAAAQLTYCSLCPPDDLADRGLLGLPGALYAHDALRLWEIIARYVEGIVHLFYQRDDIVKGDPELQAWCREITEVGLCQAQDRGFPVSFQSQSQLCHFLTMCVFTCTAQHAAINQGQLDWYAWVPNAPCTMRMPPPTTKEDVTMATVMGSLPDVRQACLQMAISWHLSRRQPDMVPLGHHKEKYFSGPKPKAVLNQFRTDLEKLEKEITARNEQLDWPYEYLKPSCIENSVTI
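Purified human 12hLO (150 nM final) in 25 mM Hepes, 0.01% Triton X-100, pH 7.0 was preincubated 15 min at room temperature with compound. Then 40 uM arachidonic acid was added, 30 min. Hydroperoxide was read by Fe-XO absorbance ratio 573/405 nm.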
DT40 TDP1 no CPT = qHTS for Inhibitors of human tyrosyl-DNA phosphodiesterase 1 (TDP1): qHTS in cells in absence of CPT | Potency, µM (highest dose often 46.2 µM), most hits filed as inhibitors | DT40 Tdp1-/- hTDP1 cells, no CPT, ATP luminescence, 48 h | 420,000 tested, 15% active; also: nearly all actives have a fitted effect of over 55% in size
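Stably hTDP1-transfected Tdp1-null chicken DT40 cells were treated with library compounds minus camptothecin and grown for at least 48 hr at 37 °C, after which cellular ATP was quantified by luminescence.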
Each line names hits and unclear results; the compound was inactive in the other large screens. Unless noted, calls follow the shape of the dose curve; as a rule, active = well fitted curve in the direction sought with a large enough effect; inconclusive = small, poorly fitted or top-dose-only effect, or another doubt; inactive = no such curve, though single readings can be large; an effect the other way counts as inactive or inconclusive.

CCOC(=O)c1c(C)[nH]c(C(=O)OCC(=O)Nc2cc(C)c(Cl)cc2OC)c1C	DT40 TDP1 CPT 3.7µM, DT40 TDP1 no CPT 4.6µM
Cc1cc(-c2nnc3sc(C4CCCCC4)nn23)n[nH]1	DT40 TDP1 CPT inconclusive
COc1ccc(-c2cc(=O)oc3cc(OC(=O)C4CCCCC4)c(Cl)cc23)cc1	DT40 TDP1 CPT 23.1µM, DT40 TDP1 no CPT inconclusive
COc1ccc(CCNC(=O)c2ccc3c(=O)n(-c4ccccc4)c(=O)[nH]c3c2)cc1OC	none (no result: DT40 TDP1 CPT, HT1080 IDH1KD tx, HT1080-NT tox, IL1B secr inh, DT40 TDP1 no CPT)
CN(c1ccc(F)cc1)S(=O)(=O)c1ccc(Cl)c(C(=O)NCC2CCCO2)c1 (stereo unspecified)	DT40 TDP1 CPT inconclusive, DT40 TDP1 no CPT inconclusive
CCCCN(C)Cc1c(O)ccc2c(-c3ccccc3)cc(=O)oc12	DT40 TDP1 CPT inconclusive, IL1B secr inh inconclusive, DT40 TDP1 no CPT 14.6µM
CC(NC(=O)c1cc(F)c(F)c(F)c1F)c1ccc(-n2ccnc2)cc1 (stereo unspecified)	DT40 TDP1 CPT 23µM, IL1B secr inh inconclusive, DT40 TDP1 no CPT inconclusive
CN=C1S/C(=C/c2cn(CC(=O)OC)c3ccccc23)C(=O)N1C	12-LOX inh 28.2µM, DT40 TDP1 no CPT inconclusive
CC1CCCCN1CCNC(=O)c1nn(C)c2c1COc1ccccc1-2 (stereo unspecified)	none (no result: DT40 TDP1 CPT, HT1080 IDH1KD tx, HT1080-NT tox, IL1B secr inh, DT40 TDP1 no CPT)
CN1CCN(C(=O)C2=C[C@@H](c3coc4ccccc4c3=O)C[C@@H](OCc3ccc(CO)cc3)O2)CC1	none
O=C(NN=Cc1c(F)c(F)c(F)c(F)c1F)c1ccc(NS(=O)(=O)c2cccs2)cc1	DT40 TDP1 CPT inconclusive, IL1B secr inh -98.8, DT40 TDP1 no CPT inconclusive
CCCS(=O)(=O)c1c(S(=O)(=O)CCC)c2cc(C(C)(C)C)ccn2c1C(=O)c1ccc(C)cc1	DT40 TDP1 CPT 23µM, DT40 TDP1 no CPT 15µM (no result: HT1080 IDH1KD tx, HT1080-NT tox, IL1B secr inh)
O=C(c1ccc(Br)cc1)N1CCCc2ccccc21	DT40 TDP1 no CPT inconclusive
O=C(Nc1ccon1)c1sc2cccc(Cl)c2c1Cl	none (no result: DT40 TDP1 CPT, HT1080 IDH1KD tx, HT1080-NT tox, IL1B secr inh, DT40 TDP1 no CPT)
Cc1cccc(NC(=O)CCN2CCN(C)CC2)c1	none
CC(=O)n1cc([C@H]2C=C(C(=O)N3CCN(Cc4ccccc4)CC3)O[C@@H](OCc3ccc(CO)cc3)C2)c2ccccc21	DT40 TDP1 CPT 7.3µM, DT40 TDP1 no CPT 7.3µM
CCCCCCn1c2c(c(=N)c3c1CCC3)CCC2	DT40 TDP1 CPT 0.41µM, HT1080 IDH1KD tx 1.6µM, HT1080-NT tox 1.6µM, IL1B secr inh inconclusive, DT40 TDP1 no CPT 0.26µM
O=C(c1ccc2c(c1)OCO2)N1CC2(Cc3ccccc3NC2=O)C1	none (no result: DT40 TDP1 CPT, HT1080 IDH1KD tx, HT1080-NT tox, IL1B secr inh, DT40 TDP1 no CPT)
Fc1cc(Cl)ccc1Nc1nc(NCc2ccccc2)nc2ccsc12	DT40 TDP1 CPT 12µM, 12-LOX inh inconclusive, DT40 TDP1 no CPT 9.2µM
COc1cccc(-c2cc(NCc3ccccc3)ncn2)c1	DT40 TDP1 CPT inconclusive, DT40 TDP1 no CPT inconclusive (no result: HT1080 IDH1KD tx, HT1080-NT tox, IL1B secr inh)
O=C(OCC(=O)N1CCOCC1)c1cc2ccccc2[nH]1	none (no result: DT40 TDP1 CPT, HT1080 IDH1KD tx, HT1080-NT tox, IL1B secr inh, DT40 TDP1 no CPT)
Cc1ccc2nc(Nc3nc(-c4ccccc4)cc(=O)[nH]3)nc(C)c2c1	DT40 TDP1 CPT 13µM, IL1B secr inh inconclusive, DT40 TDP1 no CPT 8.2µM
O=C(/C=C/c1c(F)cccc1Cl)Nc1ncccn1	none
CC(C)(C)OC(=O)NCCCC[C@H](NC(=O)c1nc[nH]c1C(=O)N1CCN(c2ccccc2)CC1)C(=O)OC(C)(C)C	DT40 TDP1 CPT inconclusive, IL1B secr inh -55, DT40 TDP1 no CPT 18µM
Cc1ccc(NC(=O)CN2C(=O)N/C(=C/c3ccc(C)o3)C2=O)cc1	12-LOX inh 35.5µM
Cc1cc(C)nc(Nc2nc3ccccc3[nH]2)n1	none
C=CCNC(=S)N1CCC2CC1c1c(Cl)cccc12 (stereo unspecified)	DT40 TDP1 CPT inconclusive, DT40 TDP1 no CPT 26µM
CCOC(=O)N1CCc2c(sc(NC(=O)c3ccc(S(=O)(=O)N4CCCC4)cc3)c2C#N)C1	DT40 TDP1 CPT 21µM, 12-LOX inh inconclusive, DT40 TDP1 no CPT 15µM
COc1ccccc1NC(=O)NC1(C(=O)N2CCC(O)CC2)CCCCC1	12-LOX inh inconclusive
COc1ccccc1NC(=O)NCc1ccco1	IL1B secr inh -68, DT40 TDP1 no CPT inconclusive

High-throughput results as filed in PubChem.
